According to PubChem BioAssay (NCI):
Compounds without any hit were thinned out: in the full panel of roughly 83,000, 20% have a hit.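 Growth was measured after 48 h exposure to one concentration of compound in 96-well plates. Values under 10 count as active.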 Values without a mark were called inactive. Activity calls are given as the source filed them.

The compounds below were run on HL-60(TB) leukemia (assay: NCI-60 one-dose screen, 48 h (100 = growth as untreated, 0 = no growth, -100 = all killed)). Conditions: 10 µM unless noted.

Row | SMILES | growth
1 | COc1cc(-c2nc(SCC(=O)Nc3ccc(C(C)=O)cc3)[nH]c(=O)c2C#N)cc(OC)c1OC | -54.3% (active)
2 | CC(C)C[C@H](NC(=O)/C=C/Cn1ccc2ccccc2c1=O)B(O)O | 24.2%
3 | N=C(N)c1ccc(-c2ccc(-c3ccc(Cl)c(Cl)c3)s2)cc1 | -32% (active)
4 | N#C/C(=C\c1ccc(-c2cccc(Cl)c2)o1)C(=O)Nc1ncc(Cc2ccc(Cl)cc2)s1 | 83.9%
5 | O=C(NCCOCCOCCOCCNC(=O)c1cc2c(o1)C(=O)c1ccccc1C2=O)NC12CC3CC(CC(C3)C1)C2 | 1.17% (active)
6 | O=C1/C(=C/c2cccc([N+](=O)[O-])c2)COc2ccc(O)cc21 | 15.3%
7 | Cc1ccc(S(=O)(=O)NC(CCC(=O)Nc2ccc(Cl)cc2)C(=O)Nc2ccc(Cl)cc2)cc1 (centres undefined) | 24.1%
8 | CCOC(=O)Nc1ccc2c(c1)C(=O)N(CCOC)c1ccccc1O2 | -17.1% (active)
9 | O=C(COc1ccc(/C=C2\Oc3ccccc3C2=O)cc1)c1ccc(Cl)cc1 | 94.5%
10 | COc1cccc(C2C3=C(COC3=O)N(CCO)c3cc4c(cc32)CCC4)c1 (centres undefined) | -0.364% (active)
11 | CC1(C)NC(=S)NC1=O | 89.9%
12 | C=CCN(/C=C1/C(=O)O[C@H](COC)[C@@]2(C)C1=C(O)C(=O)C1=C2[C@H](OC(C)=O)C[C@]2(C)C(=O)CC[C@@H]12)CC=C | 5.66% (active)
13 | Nc1c(C(=O)Nc2cccc3ccccc23)sc2nc3c(cc12)CCCCC3 | -25.9% (active)
14 | O=CNc1cc(Cl)cc(Cl)c1 | 93.2%
